Results as given in PubChem BioAssay (EPA / NIEHS).
Active and inactive are the calls of the source. Rule for the calls: active = hit-call score of the fitted dose curve at least 0.9, where 1 is the maximum; inactive = score below 0.9.

Legend:
Settings in all cases: mRNA level, 48 h; actives raise or lower the signal
[1] = read-out: Glutathione S-Transferase (GSTA2), GSTA2 (gene 2939); experiment: LTEA_HepaRG_GSTA2: Life Technologies and Expression Analysis (LTEA) Assay for Glutathione S-Transferase (GSTA2) using HepaRG (AID 2283497)
Method in brief: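 qRT-PCR readout of GSTA2 transcript, normalized to three housekeeping genes, fitted bidirectionally against 0.5% DMSO baseline. Differentiated HepaRG cells received compound for 48 h at 8 concentrations (top 100 uM, half-log steps).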

[2] = read-out: growth arrest and DNA damage 45 (GADD45G), GADD45G (gene 10912); experiment: LTEA_HepaRG_GADD45G: Life Technologies and Expression Analysis (LTEA) Assay for growth arrest and DNA damage 45 (GADD45G) using HepaRG (AID 2283499)
Method in brief: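 HepaRG, 48 h exposure, top 100 uM, half-log 8-point series, 0.5% DMSO vehicle, duplicates. Readout: GADD45G transcript by qRT-PCR (Fluidigm array), housekeeping-normalised (ACTB/GAPDH/POLR2A). Bidirectional curve fit vs DMSO baseline.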

[3] = read-out: Glutamate-cysteine ligase regulatory (GCLM), GCLM (gene 2730); experiment: LTEA_HepaRG_GCLM: Life Technologies and Expression Analysis (LTEA) Assay for Glutamate-cysteine ligase regulatory (GCLM) using HepaRG (AID 2283500)
Method in brief: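 HepaRG, 48 h dosing, 100 uM top, half-log x8, 0.5% DMSO vehicle. Readout: GCLM mRNA by TaqMan qRT-PCR, housekeeping-normalized (ACTB/GAPDH/POLR2A). Curves fit bidirectionally vs DMSO baseline.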

[4] = read-out: Glutathione S-transferase M3 (GSTM3), GSTM3 (gene 2947); experiment: LTEA_HepaRG_GSTM3: Life Technologies and Expression Analysis (LTEA) Assay for Glutathione S-transferase M3 (GSTM3) using HepaRG (AID 2283501)
Method in brief: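 qRT-PCR read-out of GSTM3 transcript, normalized to three housekeeping genes, from human HepaRG cells after 48 h chemical exposure. Eight-point half-log series, top 100 uM, 0.5% DMSO vehicle; gain or loss fitted relative to DMSO baseline.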

[5] = read-out: Heat shock 70 kDa protein 1 (HSPA1A), gene 3303; experiment: LTEA_HepaRG_HSPA1A: Life Technologies and Expression Analysis (LTEA) Assay for Heat shock 70 kDa protein 1 (HSPA1A) using HepaRG (AID 2283502)
Method in brief: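 HepaRG, 48 h exposure, 8-pt half-log CRC from 100 uM in 0.5% DMSO, duplicates. Readout: TaqMan qRT-PCR of HSPA1A mRNA, housekeeping-normalized (ACTB/GAPDH/POLR2A). Bidirectional fit vs 0.5% DMSO baseline.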

[6] = read-out: Hypoxia-inducible factor 1-alpha (Homo sapiens) (UniProt Q16665); experiment: LTEA_HepaRG_HIF1A: Life Technologies and Expression Analysis (LTEA) Assay for Hypoxia-inducible factor 1 (HIF1A) Trancription factor using HepaRG (AID 2283503)
Method in brief: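 Gain- or loss-of-signal HIF1A mRNA changes are fitted against a DMSO baseline. HepaRG cultures receive eight concentrations, highest 100 uM, for 48 h in serum-free induction medium with 0.5% DMSO.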

[7] = read-out: 3-Hydroxy-3-Methylglutaryl-CoA Synthase 2 (HMGCS2), HMGCS2 (gene 3158); experiment: LTEA_HepaRG_HMGCS2: Life Technologies and Expression Analysis (LTEA) Assay for 3-Hydroxy-3-Methylglutaryl-CoA Synthase 2 (HMGCS2) using HepaRG (AID 2283504)
Method in brief: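 qRT-PCR read-out of HMGCS2 transcript, normalised to three housekeeping genes, in HepaRG cells after 48 h chemical exposure. Eight-point curves from 100 uM, half-log dilutions, 0.5% DMSO vehicle; gain or loss fitted relative to DMSO baseline.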

[8] = read-out: HGF (gene 3082); experiment: LTEA_HepaRG_HGF: Life Technologies and Expression Analysis (LTEA) Assay for Hepatocyte Growth Facto (HGF) using HepaRG (AID 2283505)
Method in brief: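 HepaRG, 48 h dosing, 8-pt half-log series from 100 uM in 0.5% DMSO, duplicates. Readout: TaqMan qRT-PCR of HGF mRNA, housekeeping-normalized; bidirectional curve fit vs DMSO baseline.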

[9] = read-out: Insulin Like Growth Factor 1 (IGF1), IGF1 (gene 3479); experiment: LTEA_HepaRG_IGF1: Life Technologies and Expression Analysis (LTEA) Assay for Insulin Like Growth Factor 1 (IGF1) using HepaRG (AID 2283506)
Method in brief: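 qRT-PCR readout of IGF1 mRNA, normalized to three housekeeping genes, after 48 h chemical exposure of HepaRG cells. Concentrations: 8-point half-log series, top 100 uM, 0.5% DMSO vehicle. Gain or loss fitted against DMSO baseline.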

[10] = read-out: Intercellular Adhesion Molecule 1 (ICAM1), ICAM1 (gene 3383); experiment: LTEA_HepaRG_ICAM1: Life Technologies and Expression Analysis (LTEA) Assay for Intercellular Adhesion Molecule 1 (ICAM1) using HepaRG (AID 2283507)
Method in brief: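 HepaRG, 48 h exposure, 8-pt half-log series from 100 uM, 0.5% DMSO vehicle, duplicates. Readout: TaqMan qRT-PCR mRNA, housekeeping-normalized (ACTB/GAPDH/POLR2A). Bidirectional curve fit vs DMSO baseline.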

[11] = read-out: Insulin-like growth factor-binding protein 1 (IGFBP1), IGFBP1 (gene 3484); experiment: LTEA_HepaRG_IGFBP1: Life Technologies and Expression Analysis (LTEA) Assay for Insulin-like growth factor-binding protein 1 (IGFBP1) using HepaRG (AID 2283508)
Method in brief: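 qRT-PCR mRNA read-out (TaqMan, Fluidigm array), normalised to three housekeeping genes; HepaRG cells, 48 h exposure, 8-pt half-log series from 100 uM, 0.5% DMSO vehicle; bidirectional curve fit vs DMSO baseline.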

[12] = read-out: Interleukin 6 (IL6), IL6 (gene 3569); experiment: LTEA_HepaRG_IL6: Life Technologies and Expression Analysis (LTEA) Assay for Interleukin 6 (IL6) using HepaRG (AID 2283509)
Method in brief: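 qRT-PCR read-out of IL6 transcript, normalized to three housekeeping genes, after 48 h chemical exposure of HepaRG cells; 8-point half-log series, top 100 uM, 0.5% DMSO vehicle. Bidirectional curve fitting against DMSO baseline.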

[13] = read-out: Interleukin 6 Receptor (IL6R), IL6R (gene 3570); experiment: LTEA_HepaRG_IL6R: Life Technologies and Expression Analysis (LTEA) Assay for Interleukin 6 Receptor (IL6R) using HepaRG (AID 2283510);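 for AC50: differentiated human HepaRG liver cells in serum-free induction medium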
Method in brief: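 HepaRG, 48 h exposure, 8-pt half-log series, top 100 uM, 0.5% DMSO vehicle, duplicates. Read-out: TaqMan qRT-PCR of IL6R transcript, housekeeping-gene normalized. Gain or loss fitted relative to DMSO baseline.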

[14] = read-out: Potassium channel subfamily K member 1 (KCNK1), KCNK1 (gene 3775); experiment: LTEA_HepaRG_KCNK1: Life Technologies and Expression Analysis (LTEA) Assay for Potassium channel subfamily K member 1 (KCNK1) using HepaRG (AID 2283511)
Method in brief: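 HepaRG, 48 h exposure, 8-pt half-log series top 100 uM, 0.5% DMSO vehicle, duplicates. Readout: KCNK1 transcript by qRT-PCR (Fluidigm array), housekeeping-normalized; bidirectional curve fit relative to DMSO baseline.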

[15] = read-out: Keratin 19 (KRT19), KRT19 (gene 3880); experiment: LTEA_HepaRG_KRT19: Life Technologies and Expression Analysis (LTEA) Assay for Keratin 19 (KRT19) using HepaRG (AID 2283512)
Method in brief: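 HepaRG, 48 h chemical exposure, 8-pt half-log CRC from 100 uM, 0.5% DMSO vehicle, duplicates. Readout: TaqMan qRT-PCR of KRT19 mRNA, housekeeping-normalized (ACTB/GAPDH/POLR2A). Bidirectional fit vs DMSO baseline.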

[16] = read-out: JUN Transcription Factor, JUN (gene 3725); experiment: LTEA_HepaRG_JUN: Life Technologies and Expression Analysis (LTEA) Assay for JUN Transcription Factor using HepaRG (AID 2283513)
Method in brief: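 HepaRG, 48 h exposure, 8-pt half-log series top 100 uM, 0.5% DMSO, duplicate. JUN mRNA by qRT-PCR (Fluidigm), housekeeping-normalized (ACTB/GAPDH/POLR2A); bidirectional curve fit vs DMSO baseline.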

[17] = read-out: Lipase C (LIPC), LIPC (gene 3990); experiment: LTEA_HepaRG_LIPC: Life Technologies and Expression Analysis (LTEA) Assay for Lipase C (LIPC) using HepaRG (AID 2283514)
Method in brief: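 HepaRG, 48 h exposure, 8-pt half-log series from 100 uM in 0.5% DMSO, duplicates. Readout: LIPC mRNA by Fluidigm qRT-PCR, housekeeping-normalized (ACTB/GAPDH/POLR2A). Gain or loss fitted bidirectionally against DMSO baseline.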

[18] = read-out: Lipoprotein lipase (LPL), LPL (gene 4023); experiment: LTEA_HepaRG_LPL: Life Technologies and Expression Analysis (LTEA) Assay for Lipoprotein lipase (LPL) using HepaRG (AID 2283515)
Method in brief: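 HepaRG, 48 h exposure, 8-pt half-log dilutions from 100 uM, 0.5% DMSO vehicle, duplicates; qRT-PCR (Fluidigm array) of LPL mRNA vs housekeeping genes; bidirectional curve fit relative to DMSO baseline.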

[19] = read-out: MicroRNA 122 (MIR122), gene 406906; experiment: LTEA_HepaRG_MIR122: Life Technologies and Expression Analysis (LTEA) Assay for MicroRNA 122 (MIR122) using HepaRG (AID 2283516); note: the transcript read is the microRNA miR-122
Method in brief: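 qRT-PCR read-out (TaqMan, Fluidigm array), normalized to three housekeeping genes; HepaRG cells dosed 48 h at 8 concentrations up to 100 uM in 0.5% DMSO, duplicate; gain or loss fitted against DMSO baseline.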

[20] = read-out: Glutamate-cysteine ligase catalytic (GCLC), GCLC (gene 2729); experiment: LTEA_HepaRG_GCLC: Life Technologies and Expression Analysis (LTEA) Assay for Glutamate-cysteine ligase catalytic (GCLC) using HepaRG (AID 2283498)
Method in brief: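 HepaRG, 48 h exposure, 8-pt half-log series from 100 uM, 0.5% DMSO vehicle; TaqMan qRT-PCR for GCLC mRNA, housekeeping-normalized; bidirectional curve fit vs DMSO baseline.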

Measured: AC50

Chain of Hypoxia-inducible factor 1-alpha (Homo sapiens) (Q16665 whole entry, looked up): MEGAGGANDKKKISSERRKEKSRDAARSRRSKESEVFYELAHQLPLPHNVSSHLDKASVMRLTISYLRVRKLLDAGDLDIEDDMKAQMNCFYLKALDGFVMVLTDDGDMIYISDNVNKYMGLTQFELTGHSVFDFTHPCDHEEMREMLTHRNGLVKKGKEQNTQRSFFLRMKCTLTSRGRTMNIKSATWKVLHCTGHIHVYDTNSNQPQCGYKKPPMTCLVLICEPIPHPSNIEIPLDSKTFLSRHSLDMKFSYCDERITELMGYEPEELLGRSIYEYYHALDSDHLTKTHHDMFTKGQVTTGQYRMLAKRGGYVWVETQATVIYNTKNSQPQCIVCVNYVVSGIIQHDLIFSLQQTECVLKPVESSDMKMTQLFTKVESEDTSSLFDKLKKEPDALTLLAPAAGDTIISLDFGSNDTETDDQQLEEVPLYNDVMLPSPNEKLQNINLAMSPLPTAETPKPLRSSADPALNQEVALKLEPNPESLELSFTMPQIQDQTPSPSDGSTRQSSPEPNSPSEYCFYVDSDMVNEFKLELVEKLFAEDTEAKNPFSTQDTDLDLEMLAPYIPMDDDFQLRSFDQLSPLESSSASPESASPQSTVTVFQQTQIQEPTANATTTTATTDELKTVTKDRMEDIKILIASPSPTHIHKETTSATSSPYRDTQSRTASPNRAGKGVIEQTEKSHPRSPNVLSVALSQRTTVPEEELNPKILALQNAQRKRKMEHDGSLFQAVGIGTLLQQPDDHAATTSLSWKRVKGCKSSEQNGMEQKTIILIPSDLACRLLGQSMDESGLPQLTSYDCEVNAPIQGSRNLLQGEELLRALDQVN

O=P(OC(CCl)CCl)(OC(CCl)CCl)OC(CCl)CCl
active: [1] 75.6 µM | [2] 94.3 µM | [3] 83.9 µM | [7] 72.8 µM | [9] 50 µM | [10] 84.1 µM | [11] 62.7 µM | [12] 79.6 µM | [15] 50 µM | [17] 65.3 µM | [18] 91.3 µM | [19] 59.6 µM
inactive: [4] | [5] | [6] | [8] | [13] | [14] | [16]

Cn1cnc([N+](=O)[O-])c1Sc1ncnc2nc[nH]c12
active: [1] 1.35 µM | [2] 1.11 µM | [7] 3.93 µM | [10] 3.59 µM | [11] 2.75 µM | [14] 4.15 µM | [15] 5.94 µM | [17] 17.7 µM | [19] 4.54 µM
inactive: [20] | [3] | [4] | [8] | [9] | [12] | [13] | [16] | [18]

CC(C)=CCCC(C)=CC=O
not listed: [20]
inactive: all other assays above

CC(C)=CCC/C(C)=C/CO
not listed: [2] | [5] | [6]
inactive: all other assays above

CN(C)c1ccc(N=NS(=O)(=O)O)cc1
active: [3] 50 µM | [9] 26.2 µM | [11] 75.3 µM | [13] 22.3 µM | [15] 18.9 µM
not listed: [5] | [6]
inactive: all other assays above

O=C(CCCCCCCCc1cccnc1)N1CCC(C=C(c2ccccc2)c2ccccc2)CC1
inactive: [4] | [15]
active: [1] 28.7 µM | [2] 22.8 µM | [3] 12.8 µM | [5] 81 µM | [6] 77.2 µM | [7] 22.9 µM | [8] 11.9 µM | [9] 16.5 µM | [10] 16.4 µM | [11] 28.5 µM | [12] 22.6 µM | [13] 89.3 µM | [14] 50 µM | [16] 28.5 µM | [17] 22.4 µM | [18] 12.8 µM | [19] 26.5 µM

Cn1c(=O)cc(Oc2ccc(F)cc2F)c2cnc(NCC(C)(C)O)nc21
active: [2] 9.17 µM | [9] 12.6 µM | [15] 18.3 µM | [18] 9.98 µM
not listed: [20]
inactive: all other assays above
